Screens: PubChem, The Scripps Research Institute Molecular Screening Center
Shown are actives, neighbours in structure and some others; about 4.8% of the full set was active somewhere.
hcDAF-12 act – H. contortus DAF-12 activation, primary screen; HEK293 hcDAF-12 lit1-tk-luc reporter, luminescence; 0% DMSO, 100% Δ7-dafachronic acid; activation, % at 6.8 µM; 370,000 tested, 1.4% active; AID 652067;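 active = activation above the mean of all tested compounds plus 3 SD, cut at about 5.5% in these data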
DAX1 inh-1 – DAX1 (NR0B1) inhibition, primary screen. inhibition, % at 6.8 µM. 370,000 tested, 1.1% active. HEK293T StAR-luciferase reporter, SF-1/DAX-1 repression relief;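 active = inhibition above the mean over all tested compounds plus 3 SD, cut at about 3.6% in these data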;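 note: higher inhibition means more luminescence from relief of DAX-1 repression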
DAX1 inh-2 – inhibitors of human orphan nuclear receptor DAX1 (NR0B1); P51843; HEK293 Gal4-DAX1 luciferase reporter, luminescence; inhibition, % at 6.75 µM; 340,000 tested, 0.99% active; AID 504766;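 active = inhibition above the mean over all tested compounds plus 3 SD, cut at about 4.2% in these data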;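 note: inhibition shows as a rise in luminescence from relieved DAX1 repression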
Target sequence (P51843 207-470 limits assumed): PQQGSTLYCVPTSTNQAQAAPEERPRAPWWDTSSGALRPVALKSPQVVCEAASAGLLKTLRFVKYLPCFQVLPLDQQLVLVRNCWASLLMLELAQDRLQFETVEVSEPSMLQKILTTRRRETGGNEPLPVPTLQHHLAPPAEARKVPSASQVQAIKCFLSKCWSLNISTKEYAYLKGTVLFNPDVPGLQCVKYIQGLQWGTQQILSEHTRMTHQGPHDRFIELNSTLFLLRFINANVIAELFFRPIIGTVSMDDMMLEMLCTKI
SMARCA2 activ – activators of SMARCA2 function | MG213 cells, MMTV-luciferase reporter, dexamethasone, overnight | activation, % at 9.1 µM | 370,000 tested, 1% active | AID 652017; in the data active = activation above about 7.8%
hgDAF12 agonist – activates the H. glycines DAF-12 receptor ligand-binding domain; HEK293 GAL4-hgDAF12 UAS-luciferase reporter, agonist luminescence; normalized to butyrate control; activation, % at 6.8 µM; 370,000 tested, 1.8% active; AID 687014;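 active = activation above a cutoff set at the mean of all screened compounds plus 3 SD, cut at about 10% in these data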
ssDAF12 agonist – activates DAF-12 receptor from parasite S. stercoralis; HEK293 ssDAF-12/GRIP1 lit1-tk-luc reporter, luminescence; % of 3 µM dafachronic acid response; activation, % at 6.8 µM; 370,000 tested, 1% active; AID 652126;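 active = activation above the mean over all tested compounds plus 3 SD, cut at about 0.9% in these data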
A number is an active result; 0 = inactive; - = not tested or not shown.

SMILES | hcDAF-12 act | DAX1 inh-1 | DAX1 inh-2 | SMARCA2 activ | hgDAF12 agonist | ssDAF12 agonist
COC(=O)Cc1ccc(NC(=O)c2ccc(Br)o2)cc1 | 0 | 0 | 0 | 0 | 12 | 0
CCN(CC(=O)Nc1ccc(NC(C)=O)cc1)C(=O)c1cccc2ccccc12 | 0 | 0 | 0 | 0 | 0 | 0
CCCc1cc(=O)oc2cc(C)cc(OCC(=O)NCc3ccncc3)c12 | 0 | 0 | 0 | 0 | 0 | 0
O=C1CC(SCc2nc3ccccc3[nH]2)C(=O)N1c1cccc(Cl)c1 (configuration not stated) | 0 | 0 | 0 | 0 | 0 | 0
CCCCNc1c(-c2ccc(SC3CCCCC3)cc2)nc2ccccn12 | 0 | 4.0 | 5.1 | 7.9 | 12 | 0
CCc1cccc(Nc2cc(C)nc3nc(C)nn23)c1 | 0 | 0 | 4.3 | 0 | 0 | 0
C/C(=N\OCC(=O)OCC(=O)NCc1ccccc1)c1ccc2c(c1)OCO2 | 0 | 3.9 | 0 | 0 | 0 | 0
CCc1ccc(NC(=O)c2cc(-c3cccs3)on2)cc1 | 0 | 0 | 0 | 0 | 0 | 0
Cc1c(/C=C/C(=O)c2ccccc2O)cnn1C | 0 | 0 | 4.5 | 0 | 13.2 | 0
CCCc1cc(=O)oc2cc(OC(C)C(=O)NCCCn3ccnc3)ccc12 (configuration not stated) | 0 | 0 | 0 | 7.9 | 0 | 0
CCOC(=O)c1c(-c2ccc(OC)cc2)csc1NC(=O)CSc1nnc(C)c(=O)[nH]1 | 0 | 0 | 0 | 0 | 0 | 0
CCCCc1nc2cc(C(=O)N3CCC(O)CC3)ccc2o1 | 6.2 | 0 | 0 | 0 | 11 | 1.0
Cc1ccc(C2(C(F)(F)F)NC(=O)N3CCCN=C3S2)cc1 (configuration not stated) | 0 | 0 | 0 | 0 | 0 | 0
O=C(NCC1CCCO1)c1nn2c(c1Cl)NC(c1ccc(F)cc1)CC2C(F)(F)F (configuration not stated) | 0 | 0 | 0 | 0 | 0 | 0
Oc1ccc2ccccc2c1C=Nc1ccc(Cl)cn1 | 0 | 0 | 0 | 0 | 0 | 1.3
O=C(O)CN1C(=O)/C(=C2\SC(=S)N(C(Cc3ccccc3)C(=O)O)C2=O)c2ccccc21 (configuration not stated) | 6.4 | 0 | 0 | 0 | 0 | 1.2
CC(=O)Nc1cccc(-c2csc(Nc3cc(C)ccn3)n2)c1 | 0 | 0 | 0 | 0 | 11 | 0
CC(C)NC(=O)/C(=C/c1cn(-c2ccccc2)nc1-c1cccc([N+](=O)[O-])c1)NC(=O)c1ccccc1 | 0 | 0 | 0 | 0 | 0 | 0
CCc1nc2ccc(C(=O)NCCOc3ccc(OC)cc3)cn2c1N(C)Cc1nccn1C | 0 | 0 | - | 0 | 0 | 0
O=C(CC1CCCC1)Nc1nnc(C2CC2)s1 | 0 | 0 | 4.6 | 0 | 0 | 0
CCc1ccc2c(Cl)c(C(=O)N/N=C/c3c[nH]c4ccccc34)sc2c1 | 0 | 0 | 0 | 0 | 0 | 0
CC(=O)Nc1nc(-c2ccc3c(c2)CCO3)cs1 | 0 | 0 | 0 | 0 | 11 | 0
O=C(Cn1nc(-c2ccccc2)ccc1=O)NCCCN1CCOCC1 | 0 | 0 | 0 | 0 | 0 | 0
COC(=O)c1nc(-c2ccccc2)oc1N1CCOCC1 | 0 | 0 | 0 | 0 | 0 | 0
COc1cc(N=Nc2ccc3ccccc3c2)ccc1O | 0 | 0 | 8.1 | 0 | 0 | 1.7
SMILES | hcDAF-12 act | DAX1 inh-1 | DAX1 inh-2 | SMARCA2 activ | hgDAF12 agonist | ssDAF12 agonist
O=C(N/N=C1\CCCc2oc(C(=O)O)cc21)c1ccccc1 | 0 | 0 | 0 | 0 | 10.8 | 1.7
O=C(NC1CCN(Cc2ccc(F)cc2)CC1)c1ccccc1 | 0 | 0 | 0 | 0 | 0 | 0
Cc1occc1C(=O)Nc1nccs1 | 0 | 0 | 0 | 0 | 0 | 0
Cc1cc(=O)[nH]c(-c2cccs2)n1 | 0 | 0 | 0 | 0 | 0 | 0
COc1ccc(C(=O)Nc2ccc3ccccc3n2)cc1OC | 0 | 0 | 4.8 | 0 | 0 | 0
COc1ccccc1NS(=O)(=O)c1cc(C(=O)NCC(c2ccco2)N(C)C)ccc1C (configuration not stated) | 0 | 0 | 0 | 0 | 0 | 0
O=C(C1CCCN1S(=O)(=O)c1cccc2ccccc12)N1CCN(c2ccccc2)CC1 (configuration not stated) | 0 | 0 | - | 0 | 0 | 2.5
COCCN(CC(=O)Nc1cccc(C)c1C)C(=O)Cn1c(=O)cnc2ccccc21 | 0 | 0 | 0 | 0 | 0 | 0
CC(C)c1nnc(NC(=O)c2cccc(NC(=O)C(F)(F)F)c2)s1 | 0 | 0 | 0 | 0 | 12.2 | 0
COc1ccc(C2c3[nH]c4ccccc4c3C[C@H]3C(=O)N(c4ccccc4C(=O)N4CCC[C@H]4C(=O)O)C(=O)N23)cc1 (some centres not stated) | 0 | 0 | 5.2 | 0 | 0 | 0
O=C(Nc1nccs1)Oc1ccccc1 | 0 | 0 | 0 | 0 | 0 | 0
CC(OCCN(C)C)C(=O)C12CC3CC(CC(C3)C1)C2 (configuration not stated) | 0 | 0 | - | 0 | 0 | 0
CCCc1[nH]n(-c2ccc(F)cc2)c(=O)c1C=NCC1CCCO1 (configuration not stated) | 0 | 0 | 0 | 0 | 0 | 0
CC(C)(C)N(NC(=O)Nc1ccccc1)C(=O)c1ccccc1Cl | 0 | 0 | 6.3 | 0 | 0 | 0
CCOc1cc(S(=O)(=O)N2CCN(S(=O)(=O)CC)CC2)c(OCC)cc1-n1cnnn1 | 0 | 0 | 0 | 0 | 0 | 0
NC(=S)n1[nH]c(-c2ccc([N+](=O)[O-])cc2)c(N=Nc2ccc(Cl)cc2)c1=O | - | - | 0 | - | - | -
CCOc1ccc(C(=O)Cc2ccccc2)cc1 | 0 | 0 | 0 | 0 | 12 | 1.1
CC1CC1C(=O)Nc1nc(-c2cccs2)c(-c2cccs2)s1 (configuration not stated) | 0 | 0 | 0 | 0 | 0 | 2.0
CC1Cc2ccccc2N1C(=O)Cc1cccs1 (configuration not stated) | 0 | 0 | 0 | 0 | 0 | 0
CCn1c(SCC(=O)C(C)(C)C)nnc1-c1ccccc1OC | 0 | 0 | 0 | 0 | 0 | 0
CCCCCCC[C@@H](C/C=C/CCC(=O)N(C)C/C(=C/Cl)C/C(=C\C(=O)N1C[C@H](O)CC1=O)OC)OC | 0 | 0 | 0 | 0 | 0 | 0
COc1ccc(S(=O)(=O)N(C)C[C@@H]2OCc3cn(nn3)CCCC(=O)N([C@H](C)CO)C[C@H]2C)cc1 | 0 | 3.7 | - | 0 | 0 | 0
COc1ccccc1CCC(=O)OCC(=O)NC1CCCC1 | 0 | 3.7 | 0 | 0 | 0 | 0
O=c1[nH]nc(Cc2ccc(-c3ccccc3Cl)o2)c2ccccc12 | 0 | 0 | 0 | 0 | 0 | 1.4
COc1ccc(-c2cc(C(=O)N3CCCC3)no2)cc1OC | 0 | 0 | 0 | 0 | 0 | 0
SMILES | hcDAF-12 act | DAX1 inh-1 | DAX1 inh-2 | SMARCA2 activ | hgDAF12 agonist | ssDAF12 agonist
COc1ccc(C(=O)N2CCN(c3ccc([N+](=O)[O-])c(-n4nc(C)cc4C)c3)CC2)cc1 | 0 | 0 | 0 | 12 | 0 | 0
CC(C)c1ccc(CNc2ccc([N+](=O)[O-])cn2)cc1 | 0 | 3.9 | 0 | 0 | 12 | 0
Cc1ccc(C(=O)Cn2nnc3ccccc32)cc1[N+](=O)[O-] | 0 | 0 | 6.0 | 0 | 0 | 0
O=C(NCCCn1ccnc1)C(=O)NCC1OCCN1S(=O)(=O)c1ccccc1 (configuration not stated) | 0 | 0 | 0 | 0 | 0 | 0
CSCC[C@H](NC(=O)C1CCCC1)c1nc2ccccc2[nH]1 | 0 | 0 | 0 | 0 | 0 | 0
COC(=O)[C@@]1(C)[C@H]2C(=O)N(Cc3ccccc3)C(=O)[C@H]2[C@H]2CN=C(SCc3ccc(C#N)cc3)N21 | 0 | 0 | 0 | 0 | 0 | 0
c1cncc(CSc2ccc(-c3ccc4c(c3)OCO4)nn2)c1 | 5.6 | 0 | 0 | 0 | 0 | 0
